In paper PMC5540273 (PLoS ONE, 2017):

How the values were obtained:
Conditions in all cases: concentration: 1 μM,replicates: in singlicate; n = 1
LCK = system: LCK
LIMK1 = system: LIMK1
LIMK2 = system: LIMK2
LKB1 = system: T1, LKB1
T1 construct: gene STK11

LOK = system: T2, LOK
T2 construct: gene STK10

LRRK2 = system: LRRK2
LTK = system: LTK
LYN = system: LYN
LZK = system: T3, LZK
T3 construct: gene MAP3K13

MAK = system: MAK
MAP3K15 = system: MAP3K15
MAP3K1 = system: MAP3K1
MAP3K2 = system: MAP3K2
MAP3K3 = system: MAP3K3
MAP3K4 = system: MAP3K4
MAP4K2 = system: MAP4K2
MAP4K3 = system: MAP4K3
MAP4K4 = system: MAP4K4
MAP4K5 = system: MAP4K5
MAPKAPK2 = system: MAPKAPK2
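Also: KINOMEscan kinase panel screen.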

SMILES	%Inh (LCK) [%]	%Inh (LIMK1) [%]	%Inh (LIMK2) [%]	%Inh (LKB1) [%]	%Inh (LOK) [%]	%Inh (LRRK2) [%]	%Inh (LTK) [%]	%Inh (LYN) [%]	%Inh (LZK) [%]	%Inh (MAK) [%]	%Inh (MAP3K15) [%]	%Inh (MAP3K1) [%]	%Inh (MAP3K2) [%]	%Inh (MAP3K3) [%]	%Inh (MAP3K4) [%]	%Inh (MAP4K2) [%]	%Inh (MAP4K3) [%]	%Inh (MAP4K4) [%]	%Inh (MAP4K5) [%]	%Inh (MAPKAPK2) [%]
NC(=O)c1cc(-c2ccccc2)cc2c(C3CCNCC3)c[nH]c12 [GSK301362]	50	11	20	0	0	2	15	4	0	14	9	18	70	20	11	0	48	22	2	1
CC(C)N1C(=O)Cc2cc(Nc3ncc(C(F)(F)F)c(NCc4cccc(S(C)(=O)=O)c4)n3)ccc21	0	13	0	1	0	34	0	17	40	0	42	0	59	47	2	0	0	24	10	0
O=C(NCCCN1CCOC1=O)c1cnc(NCc2cc(Cl)ccc2Cl)nc1NC1CCCC1	23	20	0	2	10	0	8	18	20	24	0	1	63	48	14	0	37	15	23	0
O=C(NCCNc1ccnc(NCc2ccc(F)cc2)n1)c1cc2ccccc2s1 [GSK1379944]	15	18	0	0	0	29	0	0	0	19	0	68	0	0	27	0	0	2	3	7
Cc1cc2cn[nH]c2cc1-c1cccc2c(N)c(C(N)=O)nnc12		81	53	0	19	86	61	26	60	16	82	31	72	78	28	25	74	34	62	42
C[C@@H]1CCN(C(=O)CC#N)C[C@@H]1N(C)c1ncnc2[nH]ccc12	51	0	0	0	2	0	0	0	0	0	0	0	0	0	11	0	4	0	0	0
Cc1ccc(-n2nc(C(C)(C)C)cc2NC(=O)Nc2ccc(OCCN3CCOCC3)c3ccccc23)cc1 [GW839464]	64	14	14	0	99.9	0		22	0	25	0	0	1	12	30	0	0	90.2	0	0
CCn1c(-c2nonc2N)nc2c(C#CC(C)(C)O)nc(OCCN)cc21.Cl.Cl [GSK902056]	4	0	0	0	0	45	0	5	0	39	2	11	61	31	0	0	0	0	13	24
CN(C)CC(O)COc1ccc(Nc2nccc(-c3cnn4nc(N5CCOCC5)ccc34)n2)cc1 (stereo not drawn) [GW767488]	24	6	27	16	0	0	0	0	21	21	59	63	49	29	14	29	0	14	12	0
COc1ccc(C[C@@H](CN)NC(=O)c2cc(Br)c(-c3ccnc4[nH]ccc34)s2)cc1.Cl.Cl [GSK1389063]	44	24	0	0	0	65	0	0	0	0	7	3	73	67	0	74	39	51	8	0
C[C@H]1Oc2cc(cnc2N)-c2c(nn(C)c2C#N)CN(C)C(=O)c2ccc(F)cc21	49	0	0	0	92.8	0	98.1	35	0	18	0	58	8	26	0	0	5	9	14	0
Cl.Cl.NC[C@H](Cc1ccc(C(F)(F)F)cc1)NC(=O)c1cc(Br)c(-c2ccnc3[nH]ccc23)s1 [GSK1487252]	18	0	0	0	0	0	0	0	0	0	0	10	15	0	7	0	14	11	0	0
Nc1nc(Nc2ccccc2)cc(-c2ccc3c(N)n[nH]c3c2)n1 [GSK2225749]	0	0	0	15	13	45	0	16	0	13	10	10	11	16	0	16	0	28	6	0
